Data from PubChem BioAssay (NCATS).
Inconclusive results are not listed. Where a call stands in place of a potency, no number is given. Active and inactive are the calls of the source. The call rests on the fitted dose curve; in most records, active means well fitted curve in the direction sought with a large enough effect; inconclusive means small, poorly fitted or top-dose-only effect, or another doubt; inactive means no such curve, though single readings can be large; an effect the other way counts as inactive or inconclusive.

assay: qHTS of pediatric cancer cell lines to identify multiple opportunities for drug repurposing: Primary screen for OHS-50 cells (AID 1347103); settings: OHS-50 osteosarcoma viability, CellTiter-Glo luminescence, 48 h; series mostly up to 57.3 µM; further: nearly all actives have a fitted effect of over 40% in size
Procedure, shortened: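 Cells (500-1,000/well) rested 5 h, then received compounds for 48 h; metabolically active cells were measured by CellTiter-Glo luminescence. Final concentrations spanned up to 46 µM (MIPE, 11-point) or 0.59 nM-46 µM (NPC, 8-point) in primary screens, 11-point in follow-ups.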
Potency means the concentration at half of the fitted maximal effect.

| SMILES | Potency |
| --- | --- |
| CCN(CC)C(=O)[C@@H]1C=C2c3cccc4[nH]cc(c34)C[C@H]2N(C)C1 | inactive |
| C[C@]12CCC(=O)C=C1CC[C@@H]1[C@H]3CC[C@](C)(O)[C@@]3(C)CC[C@@H]12 | 25500 nM (active) |
| C[C@]12CC[C@H]3[C@@H](CC[C@@]45O[C@H]4C(O)=C(C#N)C[C@]35C)[C@H]1CC[C@H]2O | inactive |
| CC(Cc1ccccc1)N(C)Cc1ccco1 (stereo not given) | inactive |
| COc1cccc2c1C(=O)c1c(O)c3c(c(O)c1C2=O)C[C@@](O)(C(=O)CO)CC3OC1CC(N2CCOC(OC)C2)C(O)C(C)O1 (stereo not given in full) | 34.7 nM (active) |
| CCCCCCCCCC(=O)O[C@H]1CC[C@H]2[C@@H]3CCC4=CC(=O)CC[C@@H]4[C@H]3CC[C@]12C | inactive |
| C[C@](O)(CS(=O)(=O)c1ccc(F)cc1)C(=O)Nc1ccc(C#N)c(C(F)(F)F)c1 | inactive |

assay: qHTS of pediatric cancer cell lines to identify multiple opportunities for drug repurposing: Primary screen for RD cells (AID 1347104); settings: RD rhabdomyosarcoma viability, CellTiter-Glo luminescence, 48 h; series mostly up to 46 µM; further: nearly all actives have a fitted effect of over 55% in size
Procedure, shortened: (§1)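 ATP-based luminescence (CellTiter-Glo) quantifies viability after a 48-hour exposure. Compounds are dosed across 8 or 11 final concentrations; DMSO and 2.3 µM bortezomib serve as controls.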

| SMILES | Potency |
| --- | --- |
| CCN(CC)C(=O)[C@@H]1C=C2c3cccc4[nH]cc(c34)C[C@H]2N(C)C1 | inactive |
| O=C1c2ccccc2C(=O)C1C(=O)C(c1ccccc1)c1ccccc1 | inactive |
| C[C@]12Cc3cn[nH]c3C[C@@H]1CC[C@@H]1[C@@H]2CC[C@@]2(C)[C@H]1CC[C@]2(C)O | inactive |
| C[C@]12CC[C@H]3[C@@H](CC[C@@]45O[C@H]4C(O)=C(C#N)C[C@]35C)[C@H]1CC[C@H]2O | 29600 nM (active) |
| CC(Cc1ccccc1)N(C)Cc1ccco1 (stereo not given) | inactive |
| COc1cccc2c1C(=O)c1c(O)c3c(c(O)c1C2=O)C[C@@](O)(C(=O)CO)CC3OC1CC(N2CCOC(OC)C2)C(O)C(C)O1 (stereo not given in full) | 84.1 nM (active) |
| CCCCCCCCCC(=O)O[C@H]1CC[C@H]2[C@@H]3CCC4=CC(=O)CC[C@@H]4[C@H]3CC[C@]12C | inactive |
| C[C@](O)(CS(=O)(=O)c1ccc(F)cc1)C(=O)Nc1ccc(C#N)c(C(F)(F)F)c1 | 5900 nM (active) |

assay: qHTS of pediatric cancer cell lines to identify multiple opportunities for drug repurposing: Primary screen for MG 63 (6-TG R) cells (AID 1347105); settings: MG 63 (6-TG R) viability, CellTiter-Glo, 48 h; series mostly up to 46 µM; further: nearly all actives have a fitted effect of over 50% in size
Procedure, shortened: as §1

| SMILES | Potency |
| --- | --- |
| C[C@]12Cc3cn[nH]c3C[C@@H]1CC[C@@H]1[C@@H]2CC[C@@]2(C)[C@H]1CC[C@]2(C)O | inactive |
| CC(Cc1ccccc1)N(C)Cc1ccco1 (stereo not given) | inactive |
| COc1cccc2c1C(=O)c1c(O)c3c(c(O)c1C2=O)C[C@@](O)(C(=O)CO)CC3OC1CC(N2CCOC(OC)C2)C(O)C(C)O1 (stereo not given in full) | 21.1 nM (active) |
| CCCCCCCCCC(=O)O[C@H]1CC[C@H]2[C@@H]3CCC4=CC(=O)CC[C@@H]4[C@H]3CC[C@]12C | inactive |
| C[C@](O)(CS(=O)(=O)c1ccc(F)cc1)C(=O)Nc1ccc(C#N)c(C(F)(F)F)c1 | 1180 nM (active) |
